According to the supplement of paper PMC8728848:
The entries come from a sample that favours the strongest signals as a whole.

What was measured:
Assay in all cases: glycan array binding signal (z-score within array); higher = stronger binding
Conditions in all cases: glycan notation: IUPAC condensed, linker removed
[1] = target: Fuc(a1-2)Gal(b1-3)GalNAc(b1-3)Gal(a1-4)Gal(b1-4)Glc
How it was run: (§1)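 Glycan array data came from 3228 arrays in the Consortium for Functional Glycomics database, and only arrays with an available protein sequence were kept. Glycan names were put into IUPAC-condensed notation, and columns mapping to the same glycan were averaged. The binding signal is a within-array Z-score, averaged across arrays of one protein sequence run at different concentrations or buffers and across linkers. A negative Z-score can be read as non-binding.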

[2] = target: Fuc(a1-2)Gal(b1-4)GlcNAc(b1-3)[Fuc(a1-3)[Gal(b1-4)]GlcNAc(b1-6)]Gal(b1-4)Glc
How it was run: as §1

[3] = target: Fuc(a1-2)Gal(b1-4)[Fuc(a1-3)]GlcNAc(b1-2)Man(a1-3)[Fuc(a1-2)Gal(b1-4)[Fuc(a1-3)]GlcNAc(b1-2)Man(a1-6)]Man(b1-4)GlcNAc(b1-4)[Fuc(a1-6)]GlcNAc
How it was run: as §1

[4] = target: Fuc(a1-2)Gal(b1-4)[Fuc(a1-3)]GlcNAc(b1-3)GalNAc
How it was run: as §1

Fuc(a1-2)[Gal(a1-3)]Gal = target: Fuc(a1-2)[Gal(a1-3)]Gal
How it was run: as §1

[5] = target: Fuc(a1-2)[Gal(a1-3)]Gal(b1-3)GlcNAc
How it was run: as §1

[6] = target: Fuc(a1-2)[Gal(a1-3)]Gal(b1-4)GlcNAc(b1-3)[Fuc(a1-2)[Gal(a1-3)]Gal(b1-4)GlcNAc(b1-6)]GalNAc
How it was run: as §1

[7] = target: Fuc(a1-2)[GalNAc(a1-3)]Gal(b1-3)GlcNAc(b1-3)GalNAc
How it was run: as §1

[8] = target: Fuc(a1-2)[GalNAc(a1-3)]Gal(b1-4)GlcNAc(b1-2)Man
How it was run: as §1

[9] = target: Fuc(a1-2)[GalNAc(a1-3)]Gal(b1-4)[Fuc(a1-3)]GlcNAc(b1-3)GalNAc
How it was run: as §1

[10] = target: Fuc(a1-3)[GalNAc(b1-4)]GlcNAc
How it was run: as §1

Fuc(a1-4)GlcNAc = target: Fuc(a1-4)GlcNAc
How it was run: as §1

Gal(a1-3)Gal = target: Gal(a1-3)Gal
How it was run: as §1

Gal(a1-3)Gal(b1-3)GlcNAc = target: Gal(a1-3)Gal(b1-3)GlcNAc
How it was run: as §1

[11] = target: Gal(a1-3)[Gal(a1-4)]Gal(b1-4)GlcNAc
How it was run: as §1

Gal(b1-3)GalNAc = target: Gal(b1-3)GalNAc
How it was run: as §1

[12] = target: Gal(b1-3)GlcNAc(b1-3)Gal(b1-4)GlcNAc
How it was run: as §1

[13] = target: Gal(b1-4)GlcNAc(b1-2)[Gal(b1-4)GlcNAc(b1-6)]Man(a1-6)[GlcNAc(b1-4)][Gal(b1-4)GlcNAc(b1-2)Man(a1-3)]Man(b1-4)GlcNAc(b1-4)GlcNAc
How it was run: as §1

[14] = target: Gal(b1-4)GlcNAc(b1-3)Gal(b1-4)GlcNAc(b1-3)Gal(b1-4)GlcNAc(b1-3)Gal(b1-4)GlcNAc(b1-2)[Gal(b1-4)GlcNAc(b1-3)Gal(b1-4)GlcNAc(b1-3)Gal(b1-4)GlcNAc(b1-3)Gal(b1-4)GlcNAc(b1-6)]Man(a1-6)[Gal(b1-4)GlcNAc(b1-3)Gal(b1-4)GlcNAc(b1-3)Gal(b1-4)GlcNAc(b1-3)Gal(b1-4)GlcNAc(b1-2)Man(a1-3)]Man(b1-4)GlcNAc(b1-4)[Fuc(a1-6)]GlcNAc
How it was run: as §1

[15] = target: Gal(b1-4)GlcNAc(b1-3)Gal(b1-4)GlcNAc(b1-3)Gal(b1-4)GlcNAc(b1-3)Gal(b1-4)GlcNAc(b1-3)Gal(b1-4)GlcNAc(b1-3)Gal(b1-4)GlcNAc(b1-2)Man(a1-3)[Gal(b1-4)GlcNAc(b1-3)Gal(b1-4)GlcNAc(b1-3)Gal(b1-4)GlcNAc(b1-3)Gal(b1-4)GlcNAc(b1-3)Gal(b1-4)GlcNAc(b1-3)Gal(b1-4)GlcNAc(b1-2)Man(a1-6)]Man(b1-4)GlcNAc(b1-4)GlcNAc
How it was run: as §1

[16] = target: Gal(b1-4)GlcNAc(b1-6)GalNAc
How it was run: as §1

[17] = target: Gal(b1-4)GlcNAc(b1-6)[Gal(b1-3)]GalNAc
How it was run: as §1

[18] = target: Gal3S(b1-3)[Fuc(a1-4)]GlcNAc
How it was run: as §1

[19] = target: Gal3S(b1-4)[Fuc(a1-3)]Glc6S
How it was run: as §1

[20] = target: GalNAc(b1-3)Gal(a1-4)Gal(b1-4)GlcNAc(b1-3)Gal(b1-4)Glc
How it was run: as §1

[21] = target: GalNAc(b1-3)Gal(a1-6)Gal(b1-4)Glc
How it was run: as §1

GalNAc(b1-3)GlcNAc = target: GalNAc(b1-3)GlcNAc
How it was run: as §1

GalNAc(b1-4)GlcNAc = target: GalNAc(b1-4)GlcNAc
How it was run: as §1

[22] = target: GlcNAc(b1-2)Gal(b1-3)GalNAc
How it was run: as §1

[23] = target: GlcNAc(b1-2)[GlcNAc(b1-4)]Man(a1-3)[GlcNAc(b1-2)Man(a1-6)]Man(b1-4)GlcNAc(b1-4)GlcNAc
How it was run: as §1

[24] = target: GlcNAc(b1-2)[GlcNAc(b1-4)]Man(a1-3)[GlcNAc(b1-4)][GlcNAc(b1-2)Man(a1-6)]Man(b1-4)GlcNAc(b1-4)GlcNAc
How it was run: as §1

[25] = target: GlcNAc(b1-3)Gal(b1-4)GlcNAc(b1-3)Gal(b1-4)GlcNAc(b1-2)Man(a1-3)[GlcNAc(b1-3)Gal(b1-4)GlcNAc(b1-3)Gal(b1-4)GlcNAc(b1-2)Man(a1-6)]Man(b1-4)GlcNAc(b1-4)GlcNAc
How it was run: as §1

[26] = target: GlcNAc(b1-4)Gal(b1-4)GlcNAc
How it was run: as §1

[27] = target: Man(a1-3)[Man(a1-6)]Man(b1-4)GlcNAc(b1-4)[Fuc(a1-6)]GlcNAc
How it was run: as §1

[28] = target: Neu5Ac(a2-3)Gal(b1-3)GlcNAc(b1-3)GalNAc
How it was run: as §1

[29] = target: Neu5Ac(a2-3)Gal(b1-4)GlcNAc(b1-2)[Neu5Ac(a2-3)Gal(b1-4)GlcNAc(b1-6)]Man(a1-6)[Neu5Ac(a2-3)Gal(b1-4)GlcNAc(b1-2)Man(a1-3)]Man(b1-4)GlcNAc(b1-4)GlcNAc
How it was run: as §1

[30] = target: Neu5Ac(a2-3)Gal(b1-4)GlcNAc(b1-3)Gal
How it was run: as §1

[31] = target: Neu5Ac(a2-3)Gal(b1-4)GlcNAc(b1-3)[Neu5Ac(a2-3)Gal(b1-4)GlcNAc(b1-6)]GalNAc
How it was run: as §1

[32] = target: Neu5Ac(a2-3)Gal(b1-4)[Fuc(a1-3)]GlcNAc(b1-3)GalNAc
How it was run: as §1

[33] = target: Neu5Ac(a2-3)Gal(b1-4)[Fuc(a1-3)]GlcNAc(b1-6)[Neu5Ac(a2-3)Gal(b1-3)]GalNAc
How it was run: as §1

[34] = target: Neu5Ac(a2-6)Gal(b1-4)GlcNAc(b1-3)Gal(b1-4)GlcNAc
How it was run: as §1

[35] = target: Neu5Ac(a2-6)Gal(b1-4)GlcNAc(b1-3)Gal(b1-4)GlcNAc(b1-3)[Neu5Ac(a2-6)Gal(b1-4)GlcNAc(b1-3)Gal(b1-4)GlcNAc(b1-6)]GalNAc
How it was run: as §1

[36] = target: Neu5Ac(a2-8)Neu5Ac(a2-3)[GalNAc(b1-4)]Gal(b1-4)Glc
How it was run: as §1

[37] = target: Neu5Ac(a2-8)Neu5Ac(a2-8)Neu5Ac(a2-3)[Gal(b1-3)GalNAc(b1-4)]Gal(b1-4)Glc
How it was run: as §1

[38] = target: Neu5Gc(a2-3)Gal(b1-4)[Fuc(a1-3)]GlcNAc
How it was run: as §1

B1: AT5G24760(45) (Arabidopsis thaliana), Q8LEB2 (protein)
chain: MSASSSSFEQPQVITCNAAVAWRAGEPLVMEEVEVSPPQPLEIRIKVVCTSLCRSDLSAWESQSLLPRIFGHEAAGIVESIGEGVTEFEKGDHVLAVFTGECGSCRHCISGKSNMCQVLGMERKGLMHSDQKTRFSIKGKPVYHYCAVSSFSEYTVVHSGCAVKVDPLAPLHKICLLSCGVAAGLGAAWNVADVQKGSSVVIFGLGTVGLSVAQGAKLRGAAQILGVDINPAKAEQAKTFGVTDFINSNDLSEPIPQVIKRMTGGGADFSFECVGDTGIATTALQSCSDGWGMTVTLGVPKAKPEVSAHYGLFLSGKSLKGTLFGGWKPKSDLPSLIDKYMNKEIMIDEFITHNLSFDEINKAFVLMREGKCLRCVLHMPK
- glycan array binding signal (z-score) [1]: -0.051
- glycan array binding signal (z-score) [2]: 0.166
- glycan array binding signal (z-score) [3]: 0.395
- glycan array binding signal (z-score) [4]: 4.6
- glycan array binding signal (z-score) (Fuc(a1-2)[Gal(a1-3)]Gal): 0.984
- glycan array binding signal (z-score) [5]: -0.224
- glycan array binding signal (z-score) [6]: 0.627
- glycan array binding signal (z-score) [7]: 3.83
- glycan array binding signal (z-score) [8]: -0.179
- glycan array binding signal (z-score) [9]: 6.82
- glycan array binding signal (z-score) [10]: 1.18
- glycan array binding signal (z-score) (Fuc(a1-4)GlcNAc): 1.12
- glycan array binding signal (z-score) (Gal(a1-3)Gal): 0.612
- glycan array binding signal (z-score) (Gal(a1-3)Gal(b1-3)GlcNAc): 7.36
- glycan array binding signal (z-score) [11]: 6.01
- glycan array binding signal (z-score) (Gal(b1-3)GalNAc): 0.106
- glycan array binding signal (z-score) [12]: -0.138
- glycan array binding signal (z-score) [13]: -1.03
- glycan array binding signal (z-score) [14]: -0.779
- glycan array binding signal (z-score) [15]: -0.887
- glycan array binding signal (z-score) [16]: 1.23
- glycan array binding signal (z-score) [17]: -0.485
- glycan array binding signal (z-score) [18]: 0.437
- glycan array binding signal (z-score) [19]: 2.68
- glycan array binding signal (z-score) [20]: -0.632
- glycan array binding signal (z-score) [21]: -0.337
- glycan array binding signal (z-score) (GalNAc(b1-3)GlcNAc): 0.645
- glycan array binding signal (z-score) (GalNAc(b1-4)GlcNAc): 3.23
- glycan array binding signal (z-score) [22]: 2.61
- glycan array binding signal (z-score) [23]: 1.01
- glycan array binding signal (z-score) [24]: -0.932
- glycan array binding signal (z-score) [25]: 1.14
- glycan array binding signal (z-score) [26]: 2.53
- glycan array binding signal (z-score) [27]: -0.202
- glycan array binding signal (z-score) [28]: -0.553
- glycan array binding signal (z-score) [29]: -0.601
- glycan array binding signal (z-score) [30]: -0.951
- glycan array binding signal (z-score) [31]: -1.2
- glycan array binding signal (z-score) [32]: 3.17
- glycan array binding signal (z-score) [33]: 2.76
- glycan array binding signal (z-score) [34]: -0.877
- glycan array binding signal (z-score) [35]: -0.602
- glycan array binding signal (z-score) [36]: -0.388
- glycan array binding signal (z-score) [37]: 0.125
- glycan array binding signal (z-score) [38]: -0.203
